Test results reported in PubChem BioAssay (EPA / NIEHS).
Results filed as inconclusive are left out. Active and inactive are the calls of the source. Rule for the calls, unless noted: active = hit-call score of the fitted dose curve at least 0.9, where 1 is the maximum; inconclusive = response in the unintended direction; inactive = score below 0.9.

Experiments:
[1] = CEETOX_H295R_ANDR_noMTC: CeeTox H295R High-throughput Steroidogenesis Assay for Androstenedione (ANDR), maximum tolerated concentration (MTC) filtered results only (AID 2283915; active = hit-call score of the fitted dose curve at least 0.9, where 1 is the maximum; inactive = score below 0.9); settings: actives raise or lower the signal
How it was run: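 Androstenedione secreted into medium was measured by LC-MS/MS after MTBE extraction. Human adrenal H295R cells received 10 uM forskolin for 48 h before 48 h chemical exposure (0.1% DMSO). Gain or loss fitted against DMSO, including concentrations above the MTT-derived MTC.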

[2] = CEETOX_H295R_TESTO_noMTC: CeeTox H295R High-throughput Steroidogenesis Assay for Testosterone (TESTO), maximum tolerated concentration (MTC) filtered results only (AID 2283924; active = hit-call score of the fitted dose curve at least 0.9, where 1 is the maximum; inactive = score below 0.9); settings: actives raise or lower the signal
Procedure: CEETOX_H295R is a cell-based, multiplexed-readout assay that uses H295R, a human adrenal gland cell line, with measurements taken at 48 hours after chemical dosing in a 96-well plate.CEETOX_H295R_TESTO_noMTC is one of 12 assay component(s) measured or calculated from the CEETOX_H295R assay (11 hormones and 1 viability assay). It is designed to make measurements of hormone induction, a form of inducible reporter, as detected with absorbance signals by HPLC-MS-MS technology. The concentrations for these components have not been pre-filtered for the maximum tolerated concentration (MTC) based on the MTT assay (_noMTC).Data from the assay component CEETOX_H295R_TESTO_noMTC was analyzed into 1 assay endpoint. This assay endpoint, CEETOX_H295R_TESTO_noMTC, was analyzed with bidirectional fitting relative to DMSO as the negative control and baseline of activity. […]
Cell culture and media preparation procedures were conducted in accordance with OECD Test No. 456 guidelines, with minor modifications. […] For steroid quantification, media samples were shipped to OpAns, LLC (Durham, NC) on dry ice, and samples were thawed to room temperature prior to liquid-liquid extraction. […] Steroid hormones were separated by HPLC, eluted using a reverse phase C18 gradient with electrospray positive ionization, followed by quantification by tandem mass spectrometry (MS/MS). […]

[3] = TOX21_PR_BLA_Followup_Antagonist_viability: Viability Assessment in the Tox21 HEK293 Progesterone Receptor (PR) Antagonism Beta-lactamase Follow-Up Assay (AID 2283936);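 note: cells exposed to compound with R5020 agonist for 16 h; hits lower the luminescence signal meaning cytotoxicity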
How it was run: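 PR-UAS-bla HEK293T cells in medium with 2% charcoal-stripped FBS were treated with compounds plus R5020 for 16 hr at 37C. After the beta-lactamase read, CellTiter-Glo was added to the same wells and luminescence read after 30 min at room temperature.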

PGR (gene 5241) = PGR (gene 5241) (UniProt P06401); test: TOX21_PR_LUC_Followup_Antagonist: Tox21 HEK293 Progesterone Receptor (PR) Antagonism Luciferase Follow-Up Assay (AID 2283938);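 note: curve fitted upward as signal gain over DMSO baseline despite antagonist label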
How it was run: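 Luminescence from ONE-Glo reagent, measured after 30 min at room temperature, served as readout. Cells (HEK293 carrying PR-A-luc) had been treated 16 h at 37C with DMSO-dissolved compounds. Activity was fitted against DMSO controls.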

[4] = TOX21_PR_LUC_Followup_Antagonist_viability: Viability Assessment in the Tox21 HEK293 Progesterone Receptor (PR) Antagonism Luciferase Follow-Up Assay (AID 2283940)
How it was run: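 Read-out: CellTiter-Glo ATP luminescence, loss of signal taken as reduced viability. Cells: HEK293-PR-A-luc, 3,000/well, 5 h settling, then 16 h compound exposure at 37C, 0% CO2.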

[5] = target: Thyroid hormone receptor alpha (Rattus norvegicus) + Thyroid hormone receptor beta (Rattus norvegicus) (UniProt P18113+P63059); test: TOX21_TR_LUC_GH3_Antagonist_Followup: Tox21 GH3 Thyroid Hormone Receptor Antagonism Luciferase Follow-Up Assay (AID 2283942)
How it was run: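 Loss of T3-driven (1.0 nM final) reporter activity in GH3 cells was read by ONE-Glo luminescence after 24 h incubation at 37C; 15-point compound series spanned 92 uM to 5nM final, 1,500 cells/well.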

THRA (gene 7067) [6] = target: THRA (gene 7067) (UniProt P10827); test: TOX21_TRA_COA_Antagonist_Followup_ratio: Tox21 Thyroid Hormone Receptor alpha Antagonism through Coactivator Recruitment Follow-Up Assay, Ratio (AID 2283953)
How it was run: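 We measured antagonism of T3-type coactivator recruitment using a TR-FRET ratio (emission 520 and 495 nm) between a Tb-labelled anti-GST antibody on TRα LBD (2.5 nM) and SRC-2 peptide (200 nM). Activity was scaled between DMSO and T3 wells.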

THRA (gene 7067) [7] = target: THRA (gene 7067) (UniProt P10827); test: TOX21_TRA_COA_Agonist_Followup_ratio: Tox21 Thyroid Hormone Receptor alpha Agonism through Coactivator Recruitment Follow-Up Assay, Ratio (AID 2283948; active = hit-call score of the fitted dose curve at least 0.9, where 1 is the maximum; inactive = score below 0.9)
How it was run: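 GST-TRa LBD 2.5 nM + 0.10% BSA + cpd; add fluorescein-SRC-2 200 nM, Tb-anti-GST 2 nM. TR-FRET ex 340, em 520/495 ratio. Norm: DMSO 0%, T3 100%; gain-of-signal fit.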

THRB (gene 7068) = THRB (gene 7068) (UniProt P10828); test: TOX21_TRB_BLA_Agonist_Followup_ratio: Tox21 Thyroid Hormone Receptor beta Agonism Beta-lactamase (BLA) Follow-Up Assay, Ratio (AID 2283954)
How it was run: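 Agonist mode: compounds (11-point, triplicate) incubated 18 h with HEK293T cells carrying GAL4-DBD/human TRβ-LBD and UAS-β-lactamase. Blue/green (460/530 nm) FRET ratio read after 2 h CCF4-AM loading; CellTiter-Glo viability run in the same plates.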

Chain of THRA (gene 7067) (P10827 whole entry, looked up, the tested form may be a part): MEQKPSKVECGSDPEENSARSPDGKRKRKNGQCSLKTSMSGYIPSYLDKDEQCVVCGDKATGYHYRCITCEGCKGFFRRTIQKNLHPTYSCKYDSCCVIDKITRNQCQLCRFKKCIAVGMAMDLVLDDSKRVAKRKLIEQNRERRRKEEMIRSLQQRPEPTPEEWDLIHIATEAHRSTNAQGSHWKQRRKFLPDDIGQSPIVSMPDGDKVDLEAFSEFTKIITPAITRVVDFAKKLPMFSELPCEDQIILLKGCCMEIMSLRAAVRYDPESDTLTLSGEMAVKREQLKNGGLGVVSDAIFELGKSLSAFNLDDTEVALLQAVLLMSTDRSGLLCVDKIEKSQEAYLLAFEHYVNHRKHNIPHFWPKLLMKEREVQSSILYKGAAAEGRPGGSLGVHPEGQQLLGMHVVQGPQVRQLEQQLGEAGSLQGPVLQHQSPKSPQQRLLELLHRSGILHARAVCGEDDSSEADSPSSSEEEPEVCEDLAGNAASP
Chain of PGR (gene 5241) (P06401 whole entry, looked up): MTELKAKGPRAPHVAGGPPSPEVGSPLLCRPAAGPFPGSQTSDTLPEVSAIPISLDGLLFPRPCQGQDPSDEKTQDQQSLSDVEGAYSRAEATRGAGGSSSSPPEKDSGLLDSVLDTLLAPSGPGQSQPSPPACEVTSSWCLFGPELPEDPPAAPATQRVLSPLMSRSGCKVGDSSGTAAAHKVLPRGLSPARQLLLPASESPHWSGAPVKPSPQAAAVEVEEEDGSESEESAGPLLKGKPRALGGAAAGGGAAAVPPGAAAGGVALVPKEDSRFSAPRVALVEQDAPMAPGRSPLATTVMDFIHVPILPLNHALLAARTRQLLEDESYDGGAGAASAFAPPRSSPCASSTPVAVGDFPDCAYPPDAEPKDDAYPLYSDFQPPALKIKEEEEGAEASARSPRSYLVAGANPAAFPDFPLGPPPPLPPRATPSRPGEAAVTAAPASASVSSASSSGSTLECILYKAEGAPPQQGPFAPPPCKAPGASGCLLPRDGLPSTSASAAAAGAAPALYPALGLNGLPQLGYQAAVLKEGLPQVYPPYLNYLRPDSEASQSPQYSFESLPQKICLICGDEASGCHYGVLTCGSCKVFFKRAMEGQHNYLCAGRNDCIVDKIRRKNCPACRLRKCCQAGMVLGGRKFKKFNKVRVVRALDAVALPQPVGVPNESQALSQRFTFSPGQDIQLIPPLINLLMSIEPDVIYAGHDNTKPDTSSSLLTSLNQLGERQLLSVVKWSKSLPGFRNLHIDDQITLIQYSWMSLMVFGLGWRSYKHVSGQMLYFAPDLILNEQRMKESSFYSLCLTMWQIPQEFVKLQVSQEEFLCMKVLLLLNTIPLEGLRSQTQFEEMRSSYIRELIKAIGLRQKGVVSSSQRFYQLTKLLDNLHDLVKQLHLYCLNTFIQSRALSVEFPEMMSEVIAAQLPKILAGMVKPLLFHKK
Chain of THRB (gene 7068) (P10828 whole entry, looked up, the tested form may be a part): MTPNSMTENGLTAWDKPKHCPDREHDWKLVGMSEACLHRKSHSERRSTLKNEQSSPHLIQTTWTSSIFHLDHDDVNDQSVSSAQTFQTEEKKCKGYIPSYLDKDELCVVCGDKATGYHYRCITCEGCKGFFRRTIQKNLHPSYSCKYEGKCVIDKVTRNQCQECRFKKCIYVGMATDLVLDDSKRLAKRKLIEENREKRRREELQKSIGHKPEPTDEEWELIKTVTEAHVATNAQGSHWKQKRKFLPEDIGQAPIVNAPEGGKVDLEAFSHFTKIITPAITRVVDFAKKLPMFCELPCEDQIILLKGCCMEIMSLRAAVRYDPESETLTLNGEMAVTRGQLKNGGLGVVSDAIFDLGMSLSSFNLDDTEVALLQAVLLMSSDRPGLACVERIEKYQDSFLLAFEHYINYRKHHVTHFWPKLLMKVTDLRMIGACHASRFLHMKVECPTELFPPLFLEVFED

O=C(O)c1ccccc1C(=O)OCc1ccccc1
outcome [1]: inactive | outcome [2]: inactive

Cc1ccc2oc(CN(Cc3ccccc3)C(=O)Nc3c(F)cc(F)cc3F)c(-c3ccc(Cl)cc3)c2c1
outcome [3]: inactive | AC50 (PGR (gene 5241)): 1.09 µM (active)

C[C@]12CC[C@@H]3c4ccc(O)cc4CC[C@H]3[C@@H]1CCC2=O
outcome [3]: inactive | outcome [4]: inactive

O=C(O)Cc1cc(I)c(Oc2ccc(O)c(I)c2)c(I)c1
outcome [4]: inactive

COc1cc(C(=O)NC2CCN(C)CC2)ccc1Nc1ncc2c(n1)N(C1CCCC1)CC(F)(F)C(=O)N2C
AC50 [5]: 16.4 µM (active) | outcome (THRA (gene 7067) [6]): inactive

O=C1O[C@H]([C@@H](O)CO)C(O)=C1O
outcome (THRA (gene 7067) [7]): inactive | outcome (THRB (gene 7068)): inactive
